# PubChem BioAssay (NCATS)
# Inconclusive results are not listed. Activity calls are given as the source filed them. Unless noted, the call rests on the fitted dose curve; in most records, active means well fitted curve in the direction sought with a large enough effect; inconclusive means small, poorly fitted or top-dose-only effect, or another doubt; inactive means no such curve, though single readings can be large; an effect the other way counts as inactive or inconclusive.
# Legend:
# [1] = molecular target: Lysosomal acid glucosylceramidase (Homo sapiens) (UniProt P04062); assay: Glucocerebrosidase-p2 (AID 348; in the data active means potency below about 10 µM; further: potency means the concentration at half of the fitted maximal effect); settings: purified GBA, blue fluorogenic substrate, 40 min
# Lysosomal acid glucosylceramidase (Homo sapiens), sequence (P04062 whole entry, looked up): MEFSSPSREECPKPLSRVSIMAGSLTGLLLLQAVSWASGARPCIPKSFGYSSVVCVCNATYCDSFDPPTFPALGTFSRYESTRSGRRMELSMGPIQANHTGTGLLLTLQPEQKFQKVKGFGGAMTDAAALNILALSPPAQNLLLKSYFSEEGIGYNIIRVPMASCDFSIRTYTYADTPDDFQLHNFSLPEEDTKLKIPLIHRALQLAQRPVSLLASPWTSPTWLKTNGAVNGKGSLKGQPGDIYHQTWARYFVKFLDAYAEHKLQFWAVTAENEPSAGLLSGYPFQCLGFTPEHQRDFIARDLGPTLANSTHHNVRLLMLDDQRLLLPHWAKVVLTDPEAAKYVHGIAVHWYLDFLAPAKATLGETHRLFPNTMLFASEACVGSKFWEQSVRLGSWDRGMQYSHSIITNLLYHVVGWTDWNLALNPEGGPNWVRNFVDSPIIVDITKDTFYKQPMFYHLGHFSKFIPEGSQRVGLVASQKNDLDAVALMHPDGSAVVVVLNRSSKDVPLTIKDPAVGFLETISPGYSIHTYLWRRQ
# How it was run: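 Normal human glucocerebrosidase (0.2 nM) with blue fluorogenic substrate (80 uM final) in citrate/phosphate pH 5.9 with 10mM sodium taurocholate, 0.01% tween-20; 40 min RT, NaOH/glycine stop; fluorescence Ex 365/Em 440; AC50 from a titration from 0.6 nM upwards.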
# [2] = AP1 Signaling Pathway (AID 357; active means well fitted curve in either direction with a large enough effect, not every such curve was filed as active; further: on the % scale 0 is the no-effect control and ±100 the full control effect); settings: ME-180 AP-1-bla reporter, EGF-induced, beta-lactamase ratio, 5 h; at 7.69 µM (top of the series) unless noted
# How it was run: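 First, ME-180 AP-1-bla cells were cultured overnight at 37 °C in low-serum Opti-MEM. Next, titrated compounds with EC50 EGF were incubated 5 hours. Finally, CCF4 was added for 2.5 hours and the 460/530 nm ratio recorded.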
# [3] = NFAT Signaling Pathway (AID 444; active means well fitted curve in either direction with a large enough effect, not every such curve was filed as active;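 further: carbachol stimulus at about its EC50 of 1 µM final; on the % scale 0 is the no-effect control and ±100 the full control effect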); settings: Jurkat NFAT-bla M1, carbachol, beta-lactamase ratio, 5 h; at 7.69 µM (top of the series) unless noted
# How it was run: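 Jurkat cells with NFAT-driven β-lactamase reporter and co-expressed M1 receptor, stimulated with carbachol (final 1 uM, ~EC50), compound titration, 5 h at 37 °C. CCF4 loaded 1 h at RT; 460/530 nm ratio gave %activity and AC50.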
# [4] = molecular target: Glucocorticoid receptor (Homo sapiens) (UniProt P04150); assay: GR-GFP Redistribution (AID 450;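 active means compounds whose dose series gives a full or clear partial fitted curve of increased nuclear translocation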; further: potency means the concentration at half of the fitted maximal effect); settings: U2OS GR-GFP nuclear translocation, laser cytometry, 2 h
# Glucocorticoid receptor (Homo sapiens), sequence (P04150 whole entry, looked up, the tested form may be a part): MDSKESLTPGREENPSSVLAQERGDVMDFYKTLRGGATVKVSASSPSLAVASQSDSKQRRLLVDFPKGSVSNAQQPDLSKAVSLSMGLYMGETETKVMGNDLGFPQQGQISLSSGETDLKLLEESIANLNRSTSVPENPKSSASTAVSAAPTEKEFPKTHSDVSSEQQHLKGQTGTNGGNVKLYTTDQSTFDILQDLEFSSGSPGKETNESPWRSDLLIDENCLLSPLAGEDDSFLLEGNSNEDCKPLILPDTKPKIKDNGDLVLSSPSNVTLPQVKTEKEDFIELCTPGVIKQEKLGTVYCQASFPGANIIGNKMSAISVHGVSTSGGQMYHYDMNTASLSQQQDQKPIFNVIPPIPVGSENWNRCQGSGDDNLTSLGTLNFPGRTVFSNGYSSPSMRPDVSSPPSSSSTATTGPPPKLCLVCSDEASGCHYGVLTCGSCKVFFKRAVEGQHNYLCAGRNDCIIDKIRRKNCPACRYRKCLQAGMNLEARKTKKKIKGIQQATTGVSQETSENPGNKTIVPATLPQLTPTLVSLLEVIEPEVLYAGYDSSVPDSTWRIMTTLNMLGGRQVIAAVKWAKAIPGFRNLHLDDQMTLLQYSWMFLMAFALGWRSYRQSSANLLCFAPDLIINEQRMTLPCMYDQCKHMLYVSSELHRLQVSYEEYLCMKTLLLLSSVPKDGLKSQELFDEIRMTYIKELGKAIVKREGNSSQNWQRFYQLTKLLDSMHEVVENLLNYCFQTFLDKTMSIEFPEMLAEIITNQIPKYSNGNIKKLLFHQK
# [5] = molecular target: Glucocorticoid receptor (Homo sapiens) (UniProt P04150); assay: GR-EFC Redistribution (AID 451; calls by dose curve; further: potency means the concentration at half of the fitted maximal effect); settings: CHO-K1 GR-EFC translocation, beta-gal luminescence, 2 h
# How it was run: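 CHO-K1 cells expressing nuclear EA and GR-ED fragments of b-gal; compounds titrated up to 46 uM final, 2 h at 37 C. GR nuclear translocation read as complemented b-gal luminescence after 1 h RT detection.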
# [6] = molecular target: Mitogen-activated protein kinase 10 (Mus musculus) (UniProt Q61831); assay: JNK3 AlphaScreen Assay (AID 530; active means well fitted curve in either direction with a large enough effect, not every such curve was filed as active;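 further: kinase came from lysate of stimulated human HepG2 cells; signal reports phosphorylation of biotinylated GST-cJun 1-79 at Ser73 with 10 µM ATP; on the % scale 0 is the no-effect control and ±100 the full control effect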)
# How it was run: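 Activity was read by AlphaScreen after JNK3-containing HepG2 lysate (cytokine pre-activated) phosphorylated biotinylated GST-cJun with 10 uM ATP at room temperature. Phospho-Ser73 cJun antibody with Protein-A acceptor beads provided detection.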
# [7] = qHTS Assay for Lipid Storage Modulators (AID 1519; calls by dose curve); settings: Drosophila S3 cells, BODIPY lipid droplet/cell ratio, laser cytometry, cells loaded with oleic acid; for activity change, negative = inhibition: at 57.5 µM (top of the series)
# How it was run: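 Cells seeded at 5,000 per well were treated with compounds over a concentration series and loaded with oleic acid (400 uM, as added). Lipid droplet fluorescence (488 nm excitation, 500-530 nm channel) was read by laser-scanning cytometry and normalized to 20 uM Triacsin C.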
# [8] = molecular target: Dual specificity protein kinase CLK4 (Homo sapiens) (UniProt Q9HAZ1); assay: qHTS Assay for Inhibitors of CDC-like Kinase 4 (ADP-Glo Assay) (AID 1771); further: nearly all actives have a fitted effect of over 70% in size; further: potency means the concentration at half of the fitted maximal effect
# Dual specificity protein kinase CLK4 (Homo sapiens), sequence (Q9HAZ1 whole entry, looked up): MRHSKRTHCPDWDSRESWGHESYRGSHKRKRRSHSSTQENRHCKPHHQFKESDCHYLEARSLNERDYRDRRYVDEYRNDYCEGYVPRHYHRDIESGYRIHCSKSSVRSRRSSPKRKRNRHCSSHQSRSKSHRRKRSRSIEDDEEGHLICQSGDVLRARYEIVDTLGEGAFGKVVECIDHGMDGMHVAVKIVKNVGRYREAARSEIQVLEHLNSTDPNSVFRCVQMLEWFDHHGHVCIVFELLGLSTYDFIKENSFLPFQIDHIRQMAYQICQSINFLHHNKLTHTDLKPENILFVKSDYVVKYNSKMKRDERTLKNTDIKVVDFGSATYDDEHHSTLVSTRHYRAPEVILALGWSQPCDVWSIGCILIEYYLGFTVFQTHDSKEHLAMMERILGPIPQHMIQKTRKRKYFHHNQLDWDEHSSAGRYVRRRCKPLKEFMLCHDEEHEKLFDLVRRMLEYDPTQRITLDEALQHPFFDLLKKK
# How it was run: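 ADP production was read by ADP-Glo luminescence after residual ATP depletion, following 1 h room-temperature reaction of 25 nM Clk4, 1 uM ATP and 100 uM RS peptide with MgCl2, EGTA, DTT and Triton X-100.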
# [9] = molecular target: Dual specificity protein kinase CLK4 (Homo sapiens) (UniProt Q9HAZ1); assay: qHTS Assay for Inhibitors of CDC-like Kinase 4 (ADP-FP Assay) (AID 1795);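 further: recombinant human CLK4 phosphorylating RS repeat peptide at 1 µM ATP; on the % scale 0 is the no-effect control and ±100 the full control effect; nearly all actives have a fitted effect of over 60% in size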
# How it was run: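 FP readout: Orange Transcreener ADP2 tracer (4 nM) plus ADP antibody, read after 30 min at room temperature. Kinase step: 6.25 nM Clk4, 100 uM RS peptide, 1 uM ATP, pH 7.5, 1 h.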
# [10] = molecular target: Ubiquitin carboxyl-terminal hydrolase 1 (Homo sapiens) (UniProt O94782); assay: Inhibitors of USP1/UAF1: Pilot qHTS (AID 504865); further: nearly all actives have a fitted effect of over 35% in size; further: potency means the concentration at half of the fitted maximal effect
# Ubiquitin carboxyl-terminal hydrolase 1 (Homo sapiens), sequence (O94782 whole entry, looked up): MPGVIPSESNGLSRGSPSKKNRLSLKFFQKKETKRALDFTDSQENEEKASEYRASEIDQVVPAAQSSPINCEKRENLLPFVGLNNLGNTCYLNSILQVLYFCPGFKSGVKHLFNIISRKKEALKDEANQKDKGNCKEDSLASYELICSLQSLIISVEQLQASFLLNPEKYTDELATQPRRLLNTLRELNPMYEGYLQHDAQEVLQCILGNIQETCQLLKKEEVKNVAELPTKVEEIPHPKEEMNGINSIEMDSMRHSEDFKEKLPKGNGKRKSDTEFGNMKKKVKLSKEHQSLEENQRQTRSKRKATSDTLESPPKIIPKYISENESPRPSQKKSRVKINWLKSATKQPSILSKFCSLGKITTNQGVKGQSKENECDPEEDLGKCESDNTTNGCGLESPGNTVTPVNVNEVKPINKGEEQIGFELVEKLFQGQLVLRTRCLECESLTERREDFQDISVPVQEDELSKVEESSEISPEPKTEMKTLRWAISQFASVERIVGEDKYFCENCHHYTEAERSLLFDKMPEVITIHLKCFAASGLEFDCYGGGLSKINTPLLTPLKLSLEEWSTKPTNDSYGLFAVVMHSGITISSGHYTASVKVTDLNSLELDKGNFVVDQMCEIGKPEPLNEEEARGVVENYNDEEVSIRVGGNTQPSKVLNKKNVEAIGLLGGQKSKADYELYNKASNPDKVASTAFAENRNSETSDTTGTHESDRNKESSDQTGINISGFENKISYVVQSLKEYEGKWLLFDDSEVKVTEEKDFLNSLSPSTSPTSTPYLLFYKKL
# How it was run: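 1nM USP1/UAF1 + cpd, 15 min RT; start w/ Ub-Rho 150nM final; kinetic FL 480/540 nm, 6 reads q60 s. Buffer 50mM HEPES pH 7.8, 0.5mM EDTA, 1mM TCEP, 0.01% Tween-20, 0.1 mg/ml BSA.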
# [11] = Primary qHTS for small molecule stabilizers of the endoplasmic reticulum resident proteome: Secreted ER Calcium Modulated Protein (SERCaMP) assay (AID 1508630); further: on the % scale 0 is the no-effect control and ±100 the full control effect
# How it was run: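 The SH-SY5Y reporter protocol was run at 3 concentrations up to 38.3 uM (primary) or 11 concentrations (follow-up): 16 h compound, 100 nM thapsigargin for 4 h, then extracellular luciferase luminescence.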
# [12] = molecular target: Cytochrome P450 1A2 (Homo sapiens) (UniProt P05177); assay: p450-cyp1a2 (AID 410; calls by dose curve; further: potency means the concentration at half of the fitted maximal effect)
# Cytochrome P450 1A2 (Homo sapiens), sequence (P05177 whole entry, looked up): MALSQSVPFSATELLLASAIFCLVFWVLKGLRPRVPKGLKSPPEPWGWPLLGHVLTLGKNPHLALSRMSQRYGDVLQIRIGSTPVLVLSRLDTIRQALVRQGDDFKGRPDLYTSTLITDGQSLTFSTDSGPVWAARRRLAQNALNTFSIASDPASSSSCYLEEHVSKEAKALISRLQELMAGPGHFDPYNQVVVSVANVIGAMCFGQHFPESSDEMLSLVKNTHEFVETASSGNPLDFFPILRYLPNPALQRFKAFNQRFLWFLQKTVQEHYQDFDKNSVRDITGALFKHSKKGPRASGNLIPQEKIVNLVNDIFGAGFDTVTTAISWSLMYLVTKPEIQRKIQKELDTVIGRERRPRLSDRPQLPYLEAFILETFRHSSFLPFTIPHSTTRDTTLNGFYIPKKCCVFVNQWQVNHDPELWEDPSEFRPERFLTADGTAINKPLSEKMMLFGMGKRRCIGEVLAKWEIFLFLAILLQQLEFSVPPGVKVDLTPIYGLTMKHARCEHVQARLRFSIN
# How it was run: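 Luminescent demethylation readout: Luciferin-ME (100uM, equal to Km) turned over by 20nM CYP1A2 for 60 min at room temperature after NADPH regeneration addition, following 10 min compound preincubation. Normalization used 57 uM furafylline as full inhibition.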
# [13] = Stat Signaling Pathway (AID 446; active means well fitted curve in either direction with a large enough effect, not every such curve was filed as active); settings: ME-180 SIE beta-lactamase reporter, IL-6 stimulated, 5 h; at 7.69 µM (top of the series) unless noted
# How it was run: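 Emission at 460 and 530 nm (excitation 405 nm) reports SIE-controlled beta-lactamase in ME-180 cells. Cells received compound with 40 pM IL-6 for 5 hrs at 37 C; data scaled between 300 pM IL-6 and 125 nM JAK-inhibitor controls.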
# [14] = molecular target: 3',5'-cyclic-AMP phosphodiesterase 4B (Homo sapiens) (UniProt Q07343); assay: qHTS Assay for Inhibitors of PDE-IV (AID 607; active means well fitted activation curve with a large enough effect in the main read-out, with a control signal flat, not every such curve was filed as active; further: % of control where 0% means no effect)
# 3',5'-cyclic-AMP phosphodiesterase 4B (Homo sapiens), sequence (Q07343 whole entry, looked up): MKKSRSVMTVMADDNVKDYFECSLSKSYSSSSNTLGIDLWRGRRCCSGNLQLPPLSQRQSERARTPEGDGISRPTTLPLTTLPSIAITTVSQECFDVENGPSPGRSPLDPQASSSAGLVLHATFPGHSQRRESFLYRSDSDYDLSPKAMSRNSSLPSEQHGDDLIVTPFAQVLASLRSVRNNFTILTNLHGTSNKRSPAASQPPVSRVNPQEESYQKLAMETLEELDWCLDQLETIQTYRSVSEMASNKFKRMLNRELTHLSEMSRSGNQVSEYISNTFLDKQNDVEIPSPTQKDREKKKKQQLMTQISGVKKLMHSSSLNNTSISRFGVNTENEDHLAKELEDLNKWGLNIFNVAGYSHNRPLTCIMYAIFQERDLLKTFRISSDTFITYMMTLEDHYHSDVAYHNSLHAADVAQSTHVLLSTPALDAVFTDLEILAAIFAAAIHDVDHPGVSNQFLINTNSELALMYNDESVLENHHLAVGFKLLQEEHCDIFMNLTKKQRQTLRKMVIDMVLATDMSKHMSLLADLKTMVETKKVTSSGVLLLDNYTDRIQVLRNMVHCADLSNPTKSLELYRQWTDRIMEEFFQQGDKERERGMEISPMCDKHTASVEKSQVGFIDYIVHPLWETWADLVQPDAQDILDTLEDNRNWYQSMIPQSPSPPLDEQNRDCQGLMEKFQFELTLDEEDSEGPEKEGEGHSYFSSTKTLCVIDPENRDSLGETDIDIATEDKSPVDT
# How it was run: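 The readout is membrane depolarisation from a cAMP-sensing CNG channel, detected with a potential dye at ex 535/em 590. Cells were HEK293-derived (endogenous PDE-IV) at 1000 cells/well, titrated up to 22.9 uM final.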
# [15] = molecular target: Cytochrome P450 3A4 (Homo sapiens) (UniProt P08684); assay: qHTS Assay for Activators of Cytochrome P450 3A4 (AID 885); further: nearly all actives have a fitted effect of over 65% in size
# Cytochrome P450 3A4 (Homo sapiens), sequence (P08684 whole entry, looked up): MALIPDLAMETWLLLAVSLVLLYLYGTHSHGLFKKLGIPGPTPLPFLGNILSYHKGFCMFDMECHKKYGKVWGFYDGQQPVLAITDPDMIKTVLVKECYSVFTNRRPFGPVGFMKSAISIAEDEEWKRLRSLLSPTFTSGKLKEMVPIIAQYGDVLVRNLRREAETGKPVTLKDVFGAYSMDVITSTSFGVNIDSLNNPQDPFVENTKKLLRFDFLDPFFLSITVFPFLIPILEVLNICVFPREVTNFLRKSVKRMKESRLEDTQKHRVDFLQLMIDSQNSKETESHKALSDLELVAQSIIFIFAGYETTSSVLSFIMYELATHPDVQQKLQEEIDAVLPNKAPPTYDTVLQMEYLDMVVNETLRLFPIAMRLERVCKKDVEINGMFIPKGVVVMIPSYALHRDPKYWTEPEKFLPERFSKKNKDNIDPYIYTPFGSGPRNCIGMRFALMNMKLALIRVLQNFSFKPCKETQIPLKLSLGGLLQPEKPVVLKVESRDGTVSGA
# How it was run: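 Activators are scored by enhanced luminescence from CYP3A4 conversion of luciferin-PPXE (25uM, equal to KM) to luciferin, after 60 min at RT with an NADPH-regenerating system.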
# [16] = molecular target: Cytochrome P450 3A4 (Homo sapiens) (UniProt P08684); assay: qHTS Assay for Inhibitors and Substrates of Cytochrome P450 3A4 (AID 884); further: potency means the concentration at half of the fitted maximal effect; nearly all actives have a fitted effect of over 50% in size
# How it was run: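 Luminescent readout of luciferin produced by CYP3A4 (20 nM) dealkylation of Luciferin-PPXE, 25 uM (its KM). NADPH-driven reaction ran 60 min at RT after 10 min compound preincubation; data scaled to 57 uM ketoconazole as 100% inhibition.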
# [17] = qHTS Assay for Identification of Small Molecule Agonists for Hypoxia Response Element Signaling Pathway (AID 914; active means well fitted activation curve with a large enough effect in the signal ratio, with a control signal flat, not every such curve was filed as active; the % refers to the signal ratio; further: % of control where 0% means no effect); settings: ME-180 HRE-bla reporter, beta-lactamase ratio, CoCl2, 17 h; activation: stronger effect = higher value
# How it was run: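 ME-180 cells carrying an HRE-driven beta-lactamase reporter were treated with compounds in a titration series plus an EC50 level of CoCl2 for 17 h at 37 degrees Celsius; CCF4 readout as the 460nm/530nm ratio gave AC50 values.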
# [18] = measured here: cell count channel max response
# [19] = measured here: lipid channel max response
SMILES,Potency [1],"activity change, negative = inhibition [2]","activity change, negative = inhibition [3]",Potency [4],Potency [5],outcome [6],"activity change, negative = inhibition [7]","max response [7, 18] [%]","max response [7, 19] [%]",Potency [8],Potency [9],Potency [10],Potency [11],Potency [12],"activity, negative = inhibition [13]",Potency [14],Potency [15],Potency [16],activation [17]
COc1ccc(-c2nc3cnc(N4CCOCC4)nc3n(C3CC3)c2=O)cc1,> 11.4 µM (inactive),3.24% (inactive),8.69% (inactive),> 9.22 µM (inactive),> 46 µM (inactive),inactive,1.26% (inactive),9.72,11.8,inactive,inactive,inactive,inactive,–,–,–,–,–,–
CN(C)c1ncc2nc(-c3ccc(F)cc3)c(=O)n(Cc3cccs3)c2n1,> 11.4 µM (inactive),14.3% (inactive),5.02% (inactive),> 9.22 µM (inactive),> 46 µM (inactive),–,2.1% (inactive),26.1,28,inactive,–,inactive,inactive,1 µM (active),-1.13% (inactive),–,–,–,–
O=c1c(-c2ccccc2)nc2cnc(N3CCOCC3)nc2n1C1CC1,> 11.4 µM (inactive),-9.27% (inactive),–,> 9.22 µM (inactive),> 46 µM (inactive),inactive,-1.42% (inactive),1.76,-1.06,inactive,inactive,inactive,inactive,3.16 µM (active),-7.68% (inactive),inactive,–,–,–
CS(=O)(=O)Nc1cccc(-c2ccc3ncnc(NCCN4CCOCC4)c3c2)c1,> 11.4 µM (inactive),-17.6% (inactive),–,–,> 46 µM (inactive),inactive,-0.458% (inactive),-4.37,-8.3,8.91 µM (active),–,inactive,inactive,25.1 µM (active),2.22% (inactive),inactive,inactive,–,–
COc1cccc(Nc2ncc3nc(C)c(=O)n(CCc4ccccc4)c3n2)c1,> 11.4 µM (inactive),-17.7% (inactive),3.56% (inactive),> 9.22 µM (inactive),> 46 µM (inactive),inactive,-2.06% (inactive),-10.5,-13.8,7.08 µM (active),–,inactive,inactive,5.01 µM (active),-6.89% (inactive),–,inactive,7.94 µM (active),–
COc1ccc(Oc2ncc3nc(C)c(=O)n(C[C@H]4CCCO4)c3n2)cc1,–,-5.04% (inactive),1.62% (inactive),> 9.22 µM (inactive),> 46 µM (inactive),inactive,-2.24% (inactive),-3.75,-4.08,inactive,inactive,inactive,inactive,12.6 µM (active),-14.8% (inactive),inactive,inactive,3.98 µM (active),-5.29% (inactive)
CN1CCN(c2ccnc(-c3ccoc3)n2)CC1,–,21.7% (inactive),-15.5% (inactive),–,> 46 µM (inactive),inactive,0.402% (inactive),20.2,20.2,inactive,inactive,inactive,inactive,12.6 µM (active),11.2% (inactive),inactive,–,–,–
COc1cccc(Nc2ncc3ncc(=O)n(CCc4ccccc4)c3n2)c1,> 11.4 µM (inactive),–,4.6% (inactive),> 9.22 µM (inactive),> 46 µM (inactive),inactive,-5.96% (inactive),-10.9,-19.1,0.282 µM (active),–,inactive,inactive,–,-3.68% (inactive),–,–,–,–
Cc1ccccc1-c1nccc(NCc2cccs2)n1,–,-5.62% (inactive),1.22% (inactive),> 46 µM (inactive),> 46 µM (inactive),inactive,6.73% (inactive),-2.46,6,inactive,inactive,25.1 µM (active),inactive,0.501 µM (active),3.98% (inactive),inactive,inactive,2 µM (active),–
COc1ccc(-c2nc3cnc(N4CCN(C)CC4)nc3n(Cc3cccs3)c2=O)cc1,> 11.4 µM (inactive),–,–,> 9.22 µM (inactive),> 46 µM (inactive),–,1.59% (inactive),17.6,18,inactive,inactive,inactive,inactive,–,–,inactive,–,–,–
N#CCCn1c(=O)c(-c2ccc(F)cc2)nc2cnc(N3CCOCC3)nc21,–,-0.71% (inactive),13.6% (inactive),> 9.22 µM (inactive),> 46 µM (inactive),inactive,3.46% (inactive),20.8,23,inactive,inactive,inactive,inactive,–,10.6% (inactive),inactive,–,–,–
O=c1cnc2cnc(Nc3ccccc3)nc2n1Cc1ccc(F)cc1,> 11.4 µM (inactive),-17.4% (inactive),3.72% (inactive),> 9.22 µM (inactive),> 46 µM (inactive),inactive,6.15% (inactive),9.12,14.4,–,inactive,inactive,inactive,1 µM (active),-3.92% (inactive),–,–,–,–
